PubChem BioAssay (EPA / NIEHS)
Calls of active or inactive are those of the source. Rule for the calls: active = hit-call score of the fitted dose curve at least 0.9, where 1 is the maximum; inactive = score below 0.9.

Assays:
[1] = ATG_CRE_CIS: Attagene CIS-FACTORIAL HepG2 Assay for human cAMP Responsive Element (CRE) binding protein 3 (AID 2282926); conditions: HepG2 CRE cis-reporter, Attagene multiplexed mRNA; actives raise or lower the signal
How it was run: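 Transfected HepG2 were treated for 24 hours, then RNA was extracted and reporter cDNA amplified with sequence-specific primers. Labelled fragments were separated by capillary electrophoresis, and the CRE signal was fitted bidirectionally with DMSO as baseline.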

[2] = molecular target: CCAAT/enhancer-binding protein beta (Homo sapiens) (UniProt P17676); assay: ATG_C_EBP_CIS: Attagene CIS-FACTORIAL HepG2 Assay for human CCAAT/Enhancer Binding Protein (C/EBP) beta (AID 2282927); conditions: HepG2 Attagene cis-factorial transcription factor reporter; actives raise or lower the signal
Sequence of CCAAT/enhancer-binding protein beta (Homo sapiens) (P17676 whole entry, looked up): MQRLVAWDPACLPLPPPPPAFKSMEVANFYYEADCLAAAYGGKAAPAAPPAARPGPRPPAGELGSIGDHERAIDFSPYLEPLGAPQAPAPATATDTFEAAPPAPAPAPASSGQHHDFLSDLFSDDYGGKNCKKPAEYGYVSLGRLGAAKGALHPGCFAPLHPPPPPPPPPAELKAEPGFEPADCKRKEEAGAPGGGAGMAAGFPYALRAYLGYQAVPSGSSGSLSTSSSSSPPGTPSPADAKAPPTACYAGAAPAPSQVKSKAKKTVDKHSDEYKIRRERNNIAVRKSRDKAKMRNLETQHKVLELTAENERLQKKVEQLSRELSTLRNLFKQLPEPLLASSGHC
How it was run: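 Transiently transfected HepG2 (MRTU library, endogenous TF-driven promoters); 24 h dosing; total RNA → oligo(dT) RT → PCR → 6-FAM primer extension → HpaI digest → CE; fit bidirectionally vs DMSO.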

[3] = ATG_CMV_CIS: Attagene CIS-FACTORIAL HepG2 Assay for human CMV (Internal Marker) (AID 2282928); conditions: HepG2 CMV promoter reporter, transcription factor profiling; actives raise or lower the signal;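 note: endpoint acts as a background internal control marker rather than a target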
How it was run: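 Cell system: HepG2, transiently transfected multiple reporter units under cis promoters. Exposure: 24 h. Detection: RT-PCR, FAM labeling, HpaI digestion, capillary electrophoresis. Analysis: bidirectional, DMSO baseline.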

[4] = molecular target: Aryl hydrocarbon receptor (Homo sapiens) (UniProt P35869); assay: ATG_Ahr_CIS: Attagene CIS-FACTORIAL HepG2 Assay for human Aryl Hydrocarbon Receptor (Ahr) (AID 2282930); conditions: HepG2 AhR cis-factorial reporter transcription; actives raise or lower the signal
Sequence of Aryl hydrocarbon receptor (Homo sapiens) (P35869 whole entry, looked up): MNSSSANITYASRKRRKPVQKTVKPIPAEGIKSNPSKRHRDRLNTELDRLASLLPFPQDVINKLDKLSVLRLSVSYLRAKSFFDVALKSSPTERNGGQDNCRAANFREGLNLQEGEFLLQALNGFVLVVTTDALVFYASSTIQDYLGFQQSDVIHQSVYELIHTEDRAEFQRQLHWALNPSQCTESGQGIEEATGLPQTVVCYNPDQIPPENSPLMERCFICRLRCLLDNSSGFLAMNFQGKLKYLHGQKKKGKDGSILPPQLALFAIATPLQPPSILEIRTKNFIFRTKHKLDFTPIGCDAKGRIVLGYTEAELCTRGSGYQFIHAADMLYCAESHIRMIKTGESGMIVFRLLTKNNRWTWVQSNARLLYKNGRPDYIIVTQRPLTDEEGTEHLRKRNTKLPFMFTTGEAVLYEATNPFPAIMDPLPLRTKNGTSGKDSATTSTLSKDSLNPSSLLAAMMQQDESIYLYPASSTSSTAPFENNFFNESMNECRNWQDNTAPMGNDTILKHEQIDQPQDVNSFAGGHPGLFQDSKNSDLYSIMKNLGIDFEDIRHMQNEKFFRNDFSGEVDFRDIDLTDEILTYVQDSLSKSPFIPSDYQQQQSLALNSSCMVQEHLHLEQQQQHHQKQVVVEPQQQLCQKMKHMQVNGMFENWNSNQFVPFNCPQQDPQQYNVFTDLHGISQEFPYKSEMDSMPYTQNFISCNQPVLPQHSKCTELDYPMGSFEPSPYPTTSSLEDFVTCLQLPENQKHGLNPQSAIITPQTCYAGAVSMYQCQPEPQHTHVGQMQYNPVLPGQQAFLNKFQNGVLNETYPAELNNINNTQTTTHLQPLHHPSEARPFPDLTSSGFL
How it was run: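 Read-out: reporter mRNA quantified by RT-PCR with fluorescent primer extension and capillary electrophoresis. Human HepG2 liver cells carried transfected cis-promoter reporter units and were exposed to chemical for 24 h; gain or loss fitted relative to DMSO.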

[5] = ATG_AP_1_CIS: Attagene CIS-FACTORIAL HepG2 Assay for human Activator Protein 1 (AP-1) (AID 2282931); conditions: HepG2 Attagene cis-factorial AP-1 reporter mRNA; actives raise or lower the signal
How it was run: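 HepG2 cells transiently transfected with cis-element-driven multiplex reporter units; 24 h compound exposure. Reporter mRNA quantified by RT-PCR, FAM-labelled fragments resolved by capillary electrophoresis; bidirectional fit versus DMSO baseline.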

[6] = ATG_AP_2_CIS: Attagene CIS-FACTORIAL HepG2 Assay for human Activator Protein 2 (AP-2) (AID 2282932); conditions: HepG2 AP-2 cis-reporter, Attagene transcription factor profiling; actives raise or lower the signal
How it was run: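 Multiplexed mRNA reporter assay in HepG2: cis-regulated units report endogenous factor activity after 24 h treatment. Fluorescence from capillary electrophoresis of RT-PCR products gives the signal, with DMSO as baseline.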

[7] = ATG_BRE_CIS: Attagene CIS-FACTORIAL HepG2 Assay for human Bone Morphogenetic Protein (BMP) Response Element (BRE) (AID 2282933); conditions: HepG2 BMP response element reporter, Attagene transcription factor profiling; actives raise or lower the signal
How it was run: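 Transient MRTU transfection of human HepG2 liver cells; 24 h compound treatment; total RNA isolated, reverse-transcribed, PCR-amplified, 6-FAM labelled, HpaI-cut, capillary electrophoresis. DMSO = negative control/baseline, bidirectional fit.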

[8] = molecular target: Retinoic acid receptor alpha (Homo sapiens) (UniProt P10276); assay: ATG_DR5_RAR_CIS: Attagene CIS-FACTORIAL HepG2 Assay for human Retinoic Acid Receptor Alpha (RARE), DR5 submotif (AID 2282934); conditions: HepG2 Attagene cis-factorial RARE DR5 reporter, mRNA; actives raise or lower the signal
Sequence of Retinoic acid receptor alpha (Homo sapiens) (P10276 whole entry, looked up): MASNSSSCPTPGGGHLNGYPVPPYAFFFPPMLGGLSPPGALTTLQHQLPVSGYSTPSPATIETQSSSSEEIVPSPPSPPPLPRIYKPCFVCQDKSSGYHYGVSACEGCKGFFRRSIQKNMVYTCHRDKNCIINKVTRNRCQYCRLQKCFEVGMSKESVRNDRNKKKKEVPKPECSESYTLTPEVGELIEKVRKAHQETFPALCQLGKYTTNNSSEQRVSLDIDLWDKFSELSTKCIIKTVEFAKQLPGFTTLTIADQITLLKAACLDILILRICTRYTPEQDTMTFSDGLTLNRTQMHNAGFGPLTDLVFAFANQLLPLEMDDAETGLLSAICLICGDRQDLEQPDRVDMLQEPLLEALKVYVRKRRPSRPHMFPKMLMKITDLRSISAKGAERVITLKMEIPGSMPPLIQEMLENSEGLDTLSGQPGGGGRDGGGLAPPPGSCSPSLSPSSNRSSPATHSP
How it was run: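 Read-out: DR5-driven reporter transcript measured by RT-PCR, 6-FAM primer extension, HpaI digest and capillary electrophoresis. Human HepG2 liver cells carry transiently transfected cis-element reporter constructs; dosing lasts 24 h. Gain or loss of signal fitted against DMSO baseline.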

[9] = molecular target: Transcription factor E2F1 (Homo sapiens) (UniProt Q01094); assay: ATG_E2F_CIS: Attagene CIS-FACTORIAL HepG2 Assay for human E2F Transcription Factor 1 (AID 2282935); conditions: HepG2 Attagene cis-reporter, E2F reporter RNA transcripts; actives raise or lower the signal
Sequence of Transcription factor E2F1 (Homo sapiens) (Q01094 whole entry, looked up): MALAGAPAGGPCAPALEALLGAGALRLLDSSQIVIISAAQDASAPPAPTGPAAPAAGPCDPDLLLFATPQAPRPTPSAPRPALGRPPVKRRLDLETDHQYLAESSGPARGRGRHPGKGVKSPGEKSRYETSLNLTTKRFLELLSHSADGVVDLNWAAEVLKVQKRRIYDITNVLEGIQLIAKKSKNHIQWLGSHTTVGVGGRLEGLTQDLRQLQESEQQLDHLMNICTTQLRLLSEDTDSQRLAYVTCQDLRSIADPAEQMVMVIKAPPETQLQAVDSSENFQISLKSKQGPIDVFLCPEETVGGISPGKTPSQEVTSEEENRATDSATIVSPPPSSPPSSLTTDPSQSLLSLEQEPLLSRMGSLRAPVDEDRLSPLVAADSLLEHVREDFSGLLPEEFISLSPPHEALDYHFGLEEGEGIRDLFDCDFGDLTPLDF
How it was run: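 Measures reporter transcript levels via RT-PCR with capillary electrophoresis detection in HepG2 cells harboring cis-regulated reporter units; 24 h post-dose; bidirectional curve fitting with DMSO as baseline.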

[10] = ATG_M_61_CIS: Attagene CIS-FACTORIAL HepG2 Assay for M61 Transcription Factor (Internal Marker) (AID 2282937); conditions: HepG2 Attagene CIS-FACTORIAL M61 internal marker reporter; actives raise or lower the signal
How it was run: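 HepG2 cells transiently transfected with cis-element-driven multiple reporter transcription units, dosed for 24 h. Reporter mRNA measured by RT-PCR, 6-FAM primer-extension labelling, HpaI digestion and capillary electrophoresis; bidirectional fit versus DMSO baseline.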

[11] = ATG_EGR_CIS: Attagene CIS-FACTORIAL HepG2 Assay for human Early Growth Response 1 (EGR1) (AID 2282938); conditions: HepG2 Attagene CIS-FACTORIAL EGR reporter mRNA; actives raise or lower the signal
How it was run: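 HepG2 cells transiently transfected with cis-promoter-driven multiplexed reporter transcription units; reporter mRNA measured 24 h after compound dosing by RT-PCR, 6-FAM primer extension, HpaI digestion and capillary electrophoresis. Bidirectional fit versus DMSO baseline.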

[12] = ATG_M_19_CIS: Attagene CIS-FACTORIAL HepG2 Assay for M19 Transcription Factor (Internal Marker) (AID 2282939); conditions: HepG2 Attagene CIS-FACTORIAL M19 internal marker reporter; actives raise or lower the signal
How it was run: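 Transfect HepG2 with MRTU reporter library → dose chemical, 24 h → isolate total RNA, reverse-transcribe with oligo(dT) → PCR, 6-FAM label, HpaI cut (2 h, 37 C) → capillary electrophoresis. Bidirectional fit vs DMSO.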

[13] = ATG_Ets_CIS: Attagene CIS-FACTORIAL HepG2 Assay for human Erythroblast Transformation Specific (ETS) (AID 2282941); conditions: HepG2 ETS cis-reporter transcription, actives raise or lower the signal
How it was run: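 After transient cis-reporter transfection, HepG2 cells receive test chemical for 24 h. Reporter mRNA levels, measured by RT-PCR and capillary electrophoresis fluorescence, are analysed bidirectionally relative to the DMSO baseline.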

[14] = molecular target: Hepatocyte nuclear factor 3-beta (Homo sapiens) (UniProt Q9Y261); assay: ATG_FoxA2_CIS: Attagene CIS-FACTORIAL HepG2 Assay for human Forkhead box A2 (FOXA2) (AID 2282942); conditions: HepG2 cis-reporter transcription factor activity, 24 h; actives raise or lower the signal
Sequence of Hepatocyte nuclear factor 3-beta (Homo sapiens) (Q9Y261 whole entry, looked up): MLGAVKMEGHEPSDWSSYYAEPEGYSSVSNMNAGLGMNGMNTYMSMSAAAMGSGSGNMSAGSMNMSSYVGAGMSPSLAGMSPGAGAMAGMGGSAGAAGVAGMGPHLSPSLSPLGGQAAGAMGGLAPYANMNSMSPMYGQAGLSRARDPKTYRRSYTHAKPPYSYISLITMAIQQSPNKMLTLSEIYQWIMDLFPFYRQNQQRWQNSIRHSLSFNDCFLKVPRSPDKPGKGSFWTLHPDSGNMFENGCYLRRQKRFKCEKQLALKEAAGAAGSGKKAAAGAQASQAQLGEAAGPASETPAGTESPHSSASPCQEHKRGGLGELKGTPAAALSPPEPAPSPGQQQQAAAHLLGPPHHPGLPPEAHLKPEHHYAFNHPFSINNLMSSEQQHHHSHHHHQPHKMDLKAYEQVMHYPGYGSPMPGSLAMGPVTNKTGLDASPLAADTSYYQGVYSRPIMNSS
How it was run: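 HepG2 cells transiently transfected with multiple cis-regulated reporter transcription units, dosed for 24 h. Reporter mRNA measured by RT-PCR, 6-FAM labelling, HpaI digestion and capillary electrophoresis; bidirectional fitting against DMSO baseline.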

[15] = ATG_FoxO_CIS: Attagene CIS-FACTORIAL HepG2 Assay for human Forkhead box O (FoxO) (AID 2282943); conditions: HepG2 Attagene cis-reporter, FoxO element, mRNA; actives raise or lower the signal
How it was run: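 Read-out: fluorescence of 6-FAM-labelled reporter cDNA fragments resolved by capillary electrophoresis. Transiently transfected HepG2 cells were dosed for 24 h; activity fitted in both directions relative to DMSO controls.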

[16] = ATG_GATA_CIS: Attagene CIS-FACTORIAL HepG2 Assay for human GATA Binding Protein (AID 2282944); conditions: HepG2 GATA cis-element reporter, Attagene multiplex mRNA; actives raise or lower the signal
How it was run: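 Transient MRTU transfection, HepG2, 24 h compound exposure. Total RNA → oligo(dT) RT → PCR → 6-FAM primer extension → HpaI cut → CE. Bidirectional fit vs DMSO.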

[17] = ATG_GLI_CIS: Attagene CIS-FACTORIAL HepG2 Assay for human Zinc Finger Protein GLI1 (AID 2282945); conditions: HepG2, Attagene cis-factorial reporter mRNA, GLI element; actives raise or lower the signal
How it was run: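 Transiently transfected HepG2 cells report endogenous transcription factor activity via cis-element-driven reporter units. After 24 h compound exposure, reporter mRNA was measured by RT-PCR with capillary electrophoresis; bidirectional fitting against DMSO baseline.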

[18] = ATG_DR4_LXR_CIS: Attagene CIS-FACTORIAL HepG2 Assay for human Liver X Receptor (LXR), DR4 submotif (AID 2282929); conditions: HepG2 Attagene DR4 cis-reporter, mRNA transcription; actives raise or lower the signal
How it was run: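 HepG2 cells transiently transfected with cis-promoter-driven multiplexed reporter units (DR4 element) were dosed for 24 h. Reporter mRNA was quantified by RT-PCR, fluorescent primer extension, HpaI digestion and capillary electrophoresis; bidirectional fitting versus DMSO baseline.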

[19] = ATG_E_Box_CIS: Attagene CIS-FACTORIAL HepG2 Assay for human Enhancer Box (E-box) (AID 2282936); conditions: HepG2 E-box cis-reporter transcription, actives raise or lower the signal
How it was run: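 First, HepG2 cells receive multiple cis-regulated reporter constructs by transient transfection. Next, chemicals are applied for 24 h. Finally, reporter mRNA is quantified via RT-PCR and capillary electrophoresis, with DMSO as baseline.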

[20] = ATG_ERE_CIS: Attagene CIS-FACTORIAL HepG2 Assay for Estrogen Response Element (ERE) (AID 2282940); conditions: HepG2 ERE cis-reporter, Attagene RNA transcript; actives raise or lower the signal
How it was run: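 Transient MRTU transfection of human HepG2; cis-element promoters; 24 h dosing; total RNA → RT (oligo dT) → PCR → 6-FAM primer extension → HpaI digest → CE fluorescence. Bidirectional fit, DMSO baseline.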

Measured: AC50

O=C1C(c2[nH]c3ccc(S(=O)(=O)O)cc3c2O)=Nc2ccc(S(=O)(=O)O)cc21
active: [4] 27.6 µM
not listed: [18] | [19] | [20]
inactive: all other assays above

CCCCCCCCC=O
not listed: [4] | [8] | [19] | [20]
inactive: all other assays above

O=c1[nH]nnc2ccccc12
not listed: [8] | [16] | [18] | [20]
inactive: all other assays above

COc1c(Cl)c(Cl)c(Cl)c(Cl)c1Cl
active: [3] 27.7 µM
not listed: [4] | [8] | [20]
inactive: all other assays above

OCc1cccnc1
not listed: [4] | [8] | [10] | [11] | [13] | [15]
inactive: all other assays above

O=CCCc1ccccc1
not listed: [4] | [8] | [10] | [19] | [20]
inactive: all other assays above

CC1CC(OC(=O)c2ccccc2O)CC(C)(C)C1 (configuration not stated)
active: [3] 100 µM | [5] 69.4 µM
not listed: [18] | [20]
inactive: all other assays above

C=CC(C)(O)CCC=C(C)CCC=C(C)C (configuration not stated)
active: [1] 126 µM | [2] 137 µM | [3] 183 µM | [4] 51 µM | [6] 161 µM | [19] 131 µM | [10] 166 µM | [11] 100 µM | [12] 176 µM | [13] 164 µM | [17] 178 µM
inactive: [7] | [9] | [14] | [15] | [16]

C=C(C)C(=O)OCc1ccccc1
not listed: [8] | [10] | [18]
inactive: all other assays above

COc1cc(C=O)ccc1OC(=O)C(C)C
not listed: [15] | [16] | [18] | [20]
inactive: all other assays above

CCCC[n+]1ccccc1
not listed: [18] | [20]
inactive: all other assays above

Cc1ccc(C(=O)O)o1
not listed: [8] | [10] | [18] | [20]
inactive: all other assays above

COC(C)CCO (configuration not stated)
active: [5] 42.4 µM
not listed: [7] | [12] | [18] | [20]
inactive: all other assays above
